How the values were obtained:
[1] = target: High affinity nerve growth factor receptor (Homo sapiens) (UniProt P04629); details: at 1 µM;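 further: each value is the mean percent inhibition of TRKA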
[2] = target: BDNF/NT-3 growth factors receptor (Homo sapiens) (UniProt Q16620); details: at 0.1 µM
[3] = target: BDNF/NT-3 growth factors receptor (Homo sapiens) (UniProt Q16620); details: at 1 µM
[4] = target: NT-3 growth factor receptor (Homo sapiens) (UniProt Q16288); details: at 0.1 µM
[5] = target: NT-3 growth factor receptor (Homo sapiens) (UniProt Q16288); details: at 1 µM
[6] = target: T1, Tyrosine-protein kinase TXK (Homo sapiens) (UniProt P42681); details: at 0.1 µM
T1 sequence (whole entry): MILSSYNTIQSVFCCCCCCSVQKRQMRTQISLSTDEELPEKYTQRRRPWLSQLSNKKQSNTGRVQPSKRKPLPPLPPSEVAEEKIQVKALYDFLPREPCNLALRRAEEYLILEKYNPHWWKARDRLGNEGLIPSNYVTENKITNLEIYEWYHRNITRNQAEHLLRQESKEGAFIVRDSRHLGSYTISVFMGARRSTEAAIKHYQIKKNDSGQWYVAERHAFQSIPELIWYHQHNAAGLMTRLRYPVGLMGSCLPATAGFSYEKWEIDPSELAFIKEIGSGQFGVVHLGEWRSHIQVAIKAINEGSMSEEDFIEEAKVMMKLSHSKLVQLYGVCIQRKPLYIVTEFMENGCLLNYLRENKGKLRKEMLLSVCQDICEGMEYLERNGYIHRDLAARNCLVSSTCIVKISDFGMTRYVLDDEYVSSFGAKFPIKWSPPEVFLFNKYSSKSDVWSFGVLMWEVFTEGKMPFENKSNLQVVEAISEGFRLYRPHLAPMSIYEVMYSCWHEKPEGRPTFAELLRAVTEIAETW

[7] = target: T1, Tyrosine-protein kinase TXK (Homo sapiens); details: at 1 µM
[8] = target: Non-receptor tyrosine-protein kinase TYK2 (Homo sapiens) (UniProt P29597); details: at 0.1 µM;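 further: each value is a mean of the inhibition readings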
Chain of Non-receptor tyrosine-protein kinase TYK2 (Homo sapiens) (P29597 whole entry): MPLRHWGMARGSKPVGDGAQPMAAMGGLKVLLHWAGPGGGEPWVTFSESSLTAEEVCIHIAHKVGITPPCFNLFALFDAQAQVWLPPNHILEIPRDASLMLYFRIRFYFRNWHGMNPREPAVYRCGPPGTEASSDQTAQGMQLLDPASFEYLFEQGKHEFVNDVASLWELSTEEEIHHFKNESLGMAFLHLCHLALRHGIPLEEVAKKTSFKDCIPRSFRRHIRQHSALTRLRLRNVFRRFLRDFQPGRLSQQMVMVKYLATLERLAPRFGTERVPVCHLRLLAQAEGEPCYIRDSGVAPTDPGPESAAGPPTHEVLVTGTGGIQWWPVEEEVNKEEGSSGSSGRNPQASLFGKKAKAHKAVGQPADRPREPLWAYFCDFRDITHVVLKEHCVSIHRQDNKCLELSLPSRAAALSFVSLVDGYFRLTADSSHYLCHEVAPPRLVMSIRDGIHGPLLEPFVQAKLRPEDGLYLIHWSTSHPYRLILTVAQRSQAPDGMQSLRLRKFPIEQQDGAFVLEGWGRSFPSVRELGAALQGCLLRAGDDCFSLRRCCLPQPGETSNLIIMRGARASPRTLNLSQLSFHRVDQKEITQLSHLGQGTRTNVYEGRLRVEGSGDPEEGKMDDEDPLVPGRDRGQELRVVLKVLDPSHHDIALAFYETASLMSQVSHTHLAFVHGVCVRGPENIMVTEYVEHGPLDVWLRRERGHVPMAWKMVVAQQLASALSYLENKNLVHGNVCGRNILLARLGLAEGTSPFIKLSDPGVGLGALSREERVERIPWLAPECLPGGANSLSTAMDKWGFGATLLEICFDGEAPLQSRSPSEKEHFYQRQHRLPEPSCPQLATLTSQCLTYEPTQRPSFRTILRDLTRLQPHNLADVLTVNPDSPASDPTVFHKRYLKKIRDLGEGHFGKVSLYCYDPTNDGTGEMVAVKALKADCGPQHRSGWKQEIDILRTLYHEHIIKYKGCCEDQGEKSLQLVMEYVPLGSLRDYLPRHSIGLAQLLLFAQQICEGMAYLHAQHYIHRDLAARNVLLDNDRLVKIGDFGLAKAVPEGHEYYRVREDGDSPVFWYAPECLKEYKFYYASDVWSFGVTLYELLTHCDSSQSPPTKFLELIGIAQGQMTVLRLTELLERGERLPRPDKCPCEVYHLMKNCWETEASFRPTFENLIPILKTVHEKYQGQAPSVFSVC

[9] = target: T2, Dual specificity protein kinase TTK (Homo sapiens) (UniProt P33981); details: at 1 µM;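 further: reported figures are mean TTK inhibition at 1 µM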
T2 sequence (whole entry): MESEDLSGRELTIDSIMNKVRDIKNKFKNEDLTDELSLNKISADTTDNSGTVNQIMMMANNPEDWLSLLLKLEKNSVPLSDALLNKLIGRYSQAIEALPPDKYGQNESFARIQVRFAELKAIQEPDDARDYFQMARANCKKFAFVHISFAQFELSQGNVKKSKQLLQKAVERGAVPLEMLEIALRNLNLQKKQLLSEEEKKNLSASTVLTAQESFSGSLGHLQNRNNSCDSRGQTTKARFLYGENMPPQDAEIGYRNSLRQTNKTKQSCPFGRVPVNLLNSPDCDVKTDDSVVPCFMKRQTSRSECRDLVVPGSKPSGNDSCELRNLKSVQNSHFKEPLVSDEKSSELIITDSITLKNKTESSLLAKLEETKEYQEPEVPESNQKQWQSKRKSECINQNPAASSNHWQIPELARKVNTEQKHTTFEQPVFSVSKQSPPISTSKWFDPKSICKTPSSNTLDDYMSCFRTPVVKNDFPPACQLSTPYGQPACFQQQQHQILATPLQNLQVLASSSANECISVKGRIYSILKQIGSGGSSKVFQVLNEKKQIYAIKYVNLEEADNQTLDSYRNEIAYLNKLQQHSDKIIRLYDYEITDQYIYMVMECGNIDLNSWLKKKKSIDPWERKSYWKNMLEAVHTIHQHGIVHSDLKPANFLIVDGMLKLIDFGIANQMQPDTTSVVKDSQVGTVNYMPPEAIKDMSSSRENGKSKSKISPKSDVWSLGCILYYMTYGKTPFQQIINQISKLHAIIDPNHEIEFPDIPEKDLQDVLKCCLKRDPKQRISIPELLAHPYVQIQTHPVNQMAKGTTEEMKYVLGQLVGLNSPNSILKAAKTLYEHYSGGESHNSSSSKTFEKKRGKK

[10] = target: T3, Aurora kinase A (Homo sapiens) (UniProt O14965); details: at 0.1 µM
T3 sequence (whole entry): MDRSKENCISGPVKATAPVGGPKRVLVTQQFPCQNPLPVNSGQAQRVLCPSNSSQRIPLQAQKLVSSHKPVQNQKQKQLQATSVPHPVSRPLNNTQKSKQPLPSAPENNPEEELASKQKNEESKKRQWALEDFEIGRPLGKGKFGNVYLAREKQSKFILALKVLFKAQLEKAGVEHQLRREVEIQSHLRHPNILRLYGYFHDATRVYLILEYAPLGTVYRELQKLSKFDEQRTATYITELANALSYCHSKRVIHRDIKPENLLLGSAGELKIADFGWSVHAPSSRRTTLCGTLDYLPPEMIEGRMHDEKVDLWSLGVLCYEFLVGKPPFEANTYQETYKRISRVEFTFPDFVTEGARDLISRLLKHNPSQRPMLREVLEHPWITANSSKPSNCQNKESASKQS

[11] = target: T3, Aurora kinase A (Homo sapiens); details: at 1 µM
[12] = target: Aurora kinase B (Homo sapiens) (UniProt Q96GD4); details: at 0.1 µM
Chain of Aurora kinase B (Homo sapiens) (Q96GD4 whole entry): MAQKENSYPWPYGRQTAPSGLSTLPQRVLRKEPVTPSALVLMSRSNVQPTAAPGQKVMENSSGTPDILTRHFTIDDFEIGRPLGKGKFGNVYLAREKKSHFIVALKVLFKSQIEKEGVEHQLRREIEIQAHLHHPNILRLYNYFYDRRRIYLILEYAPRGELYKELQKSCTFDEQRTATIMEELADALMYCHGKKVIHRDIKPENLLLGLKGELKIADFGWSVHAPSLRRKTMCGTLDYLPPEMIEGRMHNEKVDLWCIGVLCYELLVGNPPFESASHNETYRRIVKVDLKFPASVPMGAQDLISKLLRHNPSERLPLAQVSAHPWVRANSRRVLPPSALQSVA

[13] = target: Aurora kinase B (Homo sapiens) (UniProt Q96GD4); details: at 1 µM
[14] = target: T4, Aurora kinase C (Homo sapiens) (UniProt Q9UQB9); details: at 0.1 µM
T4 sequence (whole entry): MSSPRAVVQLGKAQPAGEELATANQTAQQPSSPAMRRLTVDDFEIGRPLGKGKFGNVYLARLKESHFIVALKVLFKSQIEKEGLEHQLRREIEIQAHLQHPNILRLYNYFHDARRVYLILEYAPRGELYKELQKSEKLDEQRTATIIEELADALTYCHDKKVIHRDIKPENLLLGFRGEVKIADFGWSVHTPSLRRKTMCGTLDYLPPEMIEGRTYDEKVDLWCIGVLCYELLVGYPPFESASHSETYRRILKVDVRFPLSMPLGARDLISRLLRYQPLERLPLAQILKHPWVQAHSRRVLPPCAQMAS

[15] = target: T4, Aurora kinase C (Homo sapiens); details: at 1 µM
[16] = target: Serine/threonine-protein kinase 10 (Homo sapiens) (UniProt O94804); details: at 0.1 µM
[17] = target: Serine/threonine-protein kinase 10 (Homo sapiens) (UniProt O94804); details: at 1 µM
[18] = target: T5, Mitogen-activated protein kinase kinase kinase kinase 2 (Homo sapiens) (UniProt Q12851); details: at 0.1 µM
T5 sequence (whole entry): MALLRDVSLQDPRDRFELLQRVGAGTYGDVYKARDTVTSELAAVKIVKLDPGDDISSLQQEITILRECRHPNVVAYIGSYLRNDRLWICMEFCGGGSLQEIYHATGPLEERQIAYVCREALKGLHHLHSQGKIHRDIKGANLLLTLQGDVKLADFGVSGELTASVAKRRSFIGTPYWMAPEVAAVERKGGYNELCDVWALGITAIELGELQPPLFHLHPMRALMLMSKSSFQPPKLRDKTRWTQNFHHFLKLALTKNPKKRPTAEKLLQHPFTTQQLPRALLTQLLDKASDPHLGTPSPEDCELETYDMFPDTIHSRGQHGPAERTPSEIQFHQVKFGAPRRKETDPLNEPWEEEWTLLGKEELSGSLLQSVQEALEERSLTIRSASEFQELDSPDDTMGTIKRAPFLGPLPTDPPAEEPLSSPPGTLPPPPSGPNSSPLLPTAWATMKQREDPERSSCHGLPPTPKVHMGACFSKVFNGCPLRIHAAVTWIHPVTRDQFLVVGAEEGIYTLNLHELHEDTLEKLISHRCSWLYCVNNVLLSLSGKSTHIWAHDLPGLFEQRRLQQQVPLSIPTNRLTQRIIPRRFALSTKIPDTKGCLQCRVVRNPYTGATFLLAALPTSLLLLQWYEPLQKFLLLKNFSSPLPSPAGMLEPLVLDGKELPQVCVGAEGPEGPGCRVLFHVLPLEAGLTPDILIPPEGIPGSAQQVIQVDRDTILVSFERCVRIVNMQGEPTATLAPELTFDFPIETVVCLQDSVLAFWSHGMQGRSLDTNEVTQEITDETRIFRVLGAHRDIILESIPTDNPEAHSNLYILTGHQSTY

[19] = target: T5, Mitogen-activated protein kinase kinase kinase kinase 2 (Homo sapiens); details: at 1 µM
[20] = target: Mitogen-activated protein kinase kinase kinase kinase 4 (Homo sapiens) (UniProt O95819); details: at 0.1 µM
Chain of Mitogen-activated protein kinase kinase kinase kinase 4 (Homo sapiens) (O95819 2-1239 limits assumed): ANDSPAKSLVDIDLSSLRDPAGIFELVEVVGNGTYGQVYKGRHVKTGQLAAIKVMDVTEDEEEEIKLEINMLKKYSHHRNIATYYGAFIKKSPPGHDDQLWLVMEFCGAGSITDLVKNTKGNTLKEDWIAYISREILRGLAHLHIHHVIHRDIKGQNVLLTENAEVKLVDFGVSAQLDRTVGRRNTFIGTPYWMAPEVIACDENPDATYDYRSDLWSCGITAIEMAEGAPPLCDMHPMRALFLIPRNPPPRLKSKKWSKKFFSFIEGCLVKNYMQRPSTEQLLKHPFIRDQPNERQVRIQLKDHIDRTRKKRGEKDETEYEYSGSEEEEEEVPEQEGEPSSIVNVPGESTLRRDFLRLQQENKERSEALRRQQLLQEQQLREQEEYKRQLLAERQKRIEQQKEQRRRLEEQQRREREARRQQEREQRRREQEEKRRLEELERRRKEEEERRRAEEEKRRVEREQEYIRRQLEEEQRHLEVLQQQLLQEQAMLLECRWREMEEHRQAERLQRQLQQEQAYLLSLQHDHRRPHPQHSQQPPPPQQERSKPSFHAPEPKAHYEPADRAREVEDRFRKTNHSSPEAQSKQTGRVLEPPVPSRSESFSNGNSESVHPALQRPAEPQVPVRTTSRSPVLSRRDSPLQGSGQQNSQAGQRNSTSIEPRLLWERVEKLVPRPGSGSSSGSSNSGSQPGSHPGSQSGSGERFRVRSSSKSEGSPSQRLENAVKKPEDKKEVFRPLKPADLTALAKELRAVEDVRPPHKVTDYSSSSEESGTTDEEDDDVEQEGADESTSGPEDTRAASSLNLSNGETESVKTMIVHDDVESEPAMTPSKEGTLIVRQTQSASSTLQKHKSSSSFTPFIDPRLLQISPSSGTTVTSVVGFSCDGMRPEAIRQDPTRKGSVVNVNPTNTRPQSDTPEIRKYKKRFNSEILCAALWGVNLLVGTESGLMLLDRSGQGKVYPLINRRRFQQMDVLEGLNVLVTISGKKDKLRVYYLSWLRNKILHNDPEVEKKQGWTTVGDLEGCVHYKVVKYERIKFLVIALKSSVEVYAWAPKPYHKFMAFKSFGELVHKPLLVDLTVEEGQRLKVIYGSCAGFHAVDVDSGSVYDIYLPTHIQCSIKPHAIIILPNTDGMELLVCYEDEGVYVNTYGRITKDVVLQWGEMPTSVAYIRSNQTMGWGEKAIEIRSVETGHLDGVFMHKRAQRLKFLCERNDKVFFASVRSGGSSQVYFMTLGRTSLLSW

Chain of High affinity nerve growth factor receptor (Homo sapiens) (P04629 33-796 limits assumed): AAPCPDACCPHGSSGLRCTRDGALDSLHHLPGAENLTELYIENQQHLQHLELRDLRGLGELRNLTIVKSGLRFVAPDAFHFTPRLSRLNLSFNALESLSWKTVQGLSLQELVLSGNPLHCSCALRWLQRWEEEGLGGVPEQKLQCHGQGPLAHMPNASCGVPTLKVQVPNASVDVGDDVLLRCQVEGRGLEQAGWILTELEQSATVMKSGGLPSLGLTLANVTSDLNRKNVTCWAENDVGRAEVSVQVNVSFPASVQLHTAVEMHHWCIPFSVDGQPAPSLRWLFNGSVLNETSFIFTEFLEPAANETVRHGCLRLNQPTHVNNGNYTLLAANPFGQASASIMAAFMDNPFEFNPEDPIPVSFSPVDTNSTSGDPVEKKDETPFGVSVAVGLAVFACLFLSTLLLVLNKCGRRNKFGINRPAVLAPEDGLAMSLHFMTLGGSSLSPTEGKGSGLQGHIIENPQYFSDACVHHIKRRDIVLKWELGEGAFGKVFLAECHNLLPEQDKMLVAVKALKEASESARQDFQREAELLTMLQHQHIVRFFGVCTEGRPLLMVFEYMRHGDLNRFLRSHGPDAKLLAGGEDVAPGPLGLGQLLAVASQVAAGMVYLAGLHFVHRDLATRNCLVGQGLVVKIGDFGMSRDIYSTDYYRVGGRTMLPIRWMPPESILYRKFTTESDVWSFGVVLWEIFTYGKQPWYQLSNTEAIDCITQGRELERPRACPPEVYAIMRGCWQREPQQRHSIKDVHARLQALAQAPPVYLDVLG
Chain of BDNF/NT-3 growth factors receptor (Homo sapiens) (Q16620 32-822 limits assumed): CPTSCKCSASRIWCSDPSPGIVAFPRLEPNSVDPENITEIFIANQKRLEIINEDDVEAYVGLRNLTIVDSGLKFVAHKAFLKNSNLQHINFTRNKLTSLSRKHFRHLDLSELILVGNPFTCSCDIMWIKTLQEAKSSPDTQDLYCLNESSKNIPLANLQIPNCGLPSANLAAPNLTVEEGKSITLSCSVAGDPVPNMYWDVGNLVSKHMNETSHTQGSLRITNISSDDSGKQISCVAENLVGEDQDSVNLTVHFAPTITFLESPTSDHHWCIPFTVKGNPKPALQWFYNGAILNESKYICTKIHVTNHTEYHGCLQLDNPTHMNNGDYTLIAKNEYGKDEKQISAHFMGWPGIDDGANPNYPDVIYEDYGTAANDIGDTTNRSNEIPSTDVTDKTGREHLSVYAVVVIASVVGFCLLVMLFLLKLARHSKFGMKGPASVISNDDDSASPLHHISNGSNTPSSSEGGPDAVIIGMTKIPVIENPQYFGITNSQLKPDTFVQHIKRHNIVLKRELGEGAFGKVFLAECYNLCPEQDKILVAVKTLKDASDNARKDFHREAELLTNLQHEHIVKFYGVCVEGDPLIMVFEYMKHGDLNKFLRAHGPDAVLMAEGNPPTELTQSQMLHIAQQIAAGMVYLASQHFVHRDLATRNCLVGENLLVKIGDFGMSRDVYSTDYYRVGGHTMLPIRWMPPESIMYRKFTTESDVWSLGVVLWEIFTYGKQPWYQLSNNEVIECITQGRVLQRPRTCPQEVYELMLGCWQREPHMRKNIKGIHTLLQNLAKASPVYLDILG

Compound	inhibition [1] [%]	inhibition [2] [%]	inhibition [3] [%]	inhibition [4] [%]	inhibition [5] [%]	inhibition [6] [%]	inhibition [7] [%]	inhibition [8] [%]	inhibition [9] [%]	inhibition [10] [%]	inhibition [11] [%]	inhibition [12] [%]	inhibition [13] [%]	inhibition [14] [%]	inhibition [15] [%]	inhibition [16] [%]	inhibition [17] [%]	inhibition [18] [%]	inhibition [19] [%]	inhibition [20] [%]
COc1cccc(-n2ncc3c(N/N=C/c4ccc(F)cc4)ncnc32)c1	4.65	3.34	4.5	3.31	6.74	4.3	8.25	-4.95	10.9	2.1	18.5	4.02	12.9	2.64	3.29	6.75	10.9	0.43	0.63	5.23
COc1cccc(-c2c[nH]c3c(N/N=C/c4ccncc4)ncnc23)c1	7.45	2.41	19.4	4.04	23.3	4.87	16.8	1.21	10.6	4.07	37.7	9.33	55.4	13.2	90.2	8.9	35.4	3.34	11.9	26
O=C(O[C@H]1CN[C@H](C#Cc2cc3ncnc(Nc4ccc(Cc5ccccc5)cc4)c3s2)C1)N1CCOCC1	-3.47	0.67	1.13	-0.77	-1.7	-0.97	1.36	-1.59	1.6	0	1.29	1.27	2.04	-0.18	5.53	3.08	7.29	0.39	0.86	-0.42
CCNC(=O)O[C@H]1CN[C@H](C#Cc2cc3ncnc(Nc4ccc(OCc5cccc(F)c5)c(Cl)c4)c3s2)C1	3.06	3.01	1.6	2.47	1.74	3.06	3.99	-3.3	10.4	1.24	9.61	0.34	8.23	1.85	12	3.53	9.99	0.18	2.21	4.18
CC(=O)NCc1cccc(C#Cc2cncnc2Nc2ccc(OCc3cccc(F)c3)c(Cl)c2)c1	1.37	0.64	2.98	0.24	4.11	2.29	-2.24	0.84	-8.1	1.59	5.66	1.99	6.3	1	-2.37	0.67	8.18	0.67	3.21	2.6
c1cc(-c2cnn3nc(N4CCOCC4)ccc23)nc(NC2CC2)n1	0.98	1.83	1.21	1.5	2.55	3.34	6.11	-8.45	60.1	1.84	22	7.41	46.8	7.39	75.5	5.74	12.1	-0.22	5.78	6.38
CS(=O)(=O)CCNCc1ccc(-c2ccc3ncnc(Nc4ccc(OCc5ccccc5)c(C(F)(F)F)c4)c3c2)o1	-0.59	2.63	2.63	2.74	1.42	-2.21	4.38	-7.44	9.83	2.91	2.77	1.73	3.4	-0.38	2.61	5.07	8.24	0.85	1.46	2.98
CCCN(CCS(C)(=O)=O)Cc1ccc(-c2ccc3ncnc(Nc4ccc(OCc5cccc(F)c5)c(Cl)c4)c3c2)o1	0.23	0.15	1.45	2.2	2.15	2.27	2.93	-3.81	5.96	1.47	11.8	3.11	8.39	1.17	5.04	2.22	5.54	0.84	2.9	1.66
COc1cc2c(cc1Nc1nc(Nc3ccsc3C(N)=O)c3cc[nH]c3n1)N(C(=O)CN(C)C)CCC2(C)C	13.6	3.72	11.4	4.08	11.6	2.02	4.22	-4.11	49.6	3.59	13.2	6.17	11.7	4.7	13.7	6.3	17.3	4.1	22.6	12.1
c1ccc(COc2ccc(Nc3ncnc4ccc(-c5ccco5)cc34)cc2)cc1	-2.33	-0.32	3.16	-0.16	0.74	0.01	1.09	-4.95	3.2	2.29	3.53	1.9	4.9	0.82	6.4	3.53	5.39	2.84	2.66	2.01
O=S(=O)(CCNCc1ccc(-c2ccc3ncnc(Nc4ccc(OCc5cccc(F)c5)c(Cl)c4)c3c2)o1)c1ccccc1	1.84	3.5	5.72	3.32	5.45	-1.02	5.43	-1.8	9.69	6.02	6.24	5.41	11.8	2.93	10.2	9.92	17.5	2.04	5.59	4.02
NC(=O)c1sc(-n2cnc3ccc(C(F)(F)F)cc32)cc1OCc1ccccc1Br	1.97	4.43	2.79	4.04	4.67	1.39	-0.88	-4.87	9.08	2.74	5.5	2.77	5.43	-0.7	-6.73	9.21	26	0.79	8.19	4.62
